Reference: PubChem BioAssay (NCATS)
Values joined by “and” are separate entries in the source; they are usually repeats but may differ in a detail not shown here. Equal values may be shown once. Inconclusive results are not listed. Active and inactive are the calls of the source. Unless noted, calls follow the shape of the dose curve; as a rule, active = well fitted curve in either direction with a large enough effect (not every such curve was filed as active); inconclusive = small, poorly fitted or top-dose-only effect, or another doubt; inactive = flat fitted curve, though single readings scatter.

Columns and labels:
[1] = AP1 Signaling Pathway (AID 357);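 also: ME-180 reporter cells stimulated with EGF at its EC50 level; % is scaled to controls: 0 for no effect and ±100 for the full control effect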
In short: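 Titration-series screen for positive or negative modulators of EC50 EGF-induced signaling in ME-180 cells carrying an AP-1-driven beta-lactamase reporter. After 5 hours at 37 degrees Celsius, CCF4 460nm/530nm emission ratio gave %Activity; AC50 values derived.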

[2] = target: Cytochrome P450 1A2 (Homo sapiens) (UniProt P05177); test: p450-cyp1a2 (AID 410; calls by dose curve; also: potency is read from the fitted curve at half-maximal effect;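 as to activity change, negative = inhibition: -100% = full effect of reference inhibitor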)
In short: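 Luminescent demethylation readout: Luciferin-ME (100uM, equal to Km) turned over by 20nM CYP1A2 for 60 min at room temperature after NADPH regeneration addition, following 10 min compound preincubation. Normalization used 57 uM furafylline as full inhibition.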

[3] = NFAT Signaling Pathway (AID 444); settings: Jurkat NFAT-bla M1, carbachol, beta-lactamase ratio, 5 h;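 also: carbachol stimulus at about its EC50 of 1 µM final; % is scaled to controls: 0 for no effect and ±100 for the full control effect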
In short: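 Jurkat cells with NFAT-driven β-lactamase reporter and co-expressed M1 receptor, stimulated with carbachol (final 1 uM, ~EC50), compound titration, 5 h at 37 °C. CCF4 loaded 1 h at RT; 460/530 nm ratio gave %activity and AC50.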

[4] = Stat Signaling Pathway (AID 446);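 also: ME-180 cervical cancer cells given 40 pM IL-6 alongside compound; SIE-controlled beta-lactamase reporter measured as 460/530 nm FRET emission ratio; % is scaled to controls: 0 for no effect and ±100 for the full control effect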
In short: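 Overnight-plated ME-180 cells bearing a STAT Inducible Element beta-lactamase reporter; 5 h co-exposure to compound and 40 pM IL-6; values normalized to 300 pM IL-6 and 125 nM JAK inhibitor controls.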

[5] = target: Glucocorticoid receptor (Homo sapiens) (UniProt P04150); test: GR-GFP Redistribution (AID 450;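 active = compounds whose dose series gives a full or clear partial fitted curve of increased nuclear translocation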; also: potency is read from the fitted curve at half-maximal effect); settings: U2OS GR-GFP nuclear translocation, laser cytometry, 2 h
[6] = target: Glucocorticoid receptor (Homo sapiens) (UniProt P04150); test: GR-EFC Redistribution (AID 451; calls by dose curve; also: potency is read from the fitted curve at half-maximal effect); settings: CHO-K1 GR-EFC translocation, beta-gal luminescence, 2 h
In short: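 CHO-K1 cells expressing nuclear EA and GR-ED fragments of b-gal; compounds titrated up to 46 uM final, 2 h at 37 C. GR nuclear translocation read as complemented b-gal luminescence after 1 h RT detection.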

[7] = target: Mitogen-activated protein kinase 10 (Mus musculus) (UniProt Q61831); test: JNK3 AlphaScreen Assay (AID 530);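 also: kinase came from lysate of stimulated human HepG2 cells; signal reports phosphorylation of biotinylated GST-cJun 1-79 at Ser73 with 10 µM ATP; % is scaled to controls: 0 for no effect and ±100 for the full control effect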
In short: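 Activity was read by AlphaScreen after JNK3-containing HepG2 lysate (cytokine pre-activated) phosphorylated biotinylated GST-cJun with 10 uM ATP at room temperature. Phospho-Ser73 cJun antibody with Protein-A acceptor beads provided detection.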

[8] = target: 3',5'-cyclic-AMP phosphodiesterase 4B (Homo sapiens) (UniProt Q07343); test: qHTS Assay for Inhibitors of PDE-IV (AID 607; active = well fitted activation curve with a large enough effect in the main read-out, with a control signal flat, not every such curve was filed as active; also: % of control where 0% means no effect)
In short: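 Live HEK293 cells with a modified cyclic nucleotide-gated (CNG) channel report intracellular cAMP via membrane-potential dye fluorescence (ex 535/em 590 nm). Endogenous PDE-IV was targeted. Compounds were tested at up to 22.9 uM final; RO 20-1724 100 uM served as control.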

[9] = target: Cytochrome P450 2D6 (Homo sapiens) (UniProt P10635); test: qHTS Assay for Inhibitors and Substrates of Cytochrome P450 2D6 (AID 891; active = well fitted curve in the direction sought with a large enough effect; an effect the other way counts as inactive or inconclusive; also: nearly all actives have a fitted effect of over 60% in size; also: potency is read from the fitted curve at half-maximal effect)
In short: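 Luminescent read-out of luciferin formed by 5 nM human CYP2D6 demethylating 30 uM Luciferin-ME EGE (Km level) over 60 min at room temperature after NADPH regeneration addition. Data normalized to full inhibition by 1.43 uM quinidine.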

[10] = qHTS Assay for Lipid Storage Modulators (AID 1519; calls by dose curve); settings: Drosophila S3 cells, BODIPY lipid droplet/cell ratio, laser cytometry, cells loaded with oleic acid; for activity change, negative = inhibition: at 25.7 µM (top of the series)
In short: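 Cells seeded at 5,000 per well were treated with compounds over a concentration series and loaded with oleic acid (400 uM, as added). Lipid droplet fluorescence (488 nm excitation, 500-530 nm channel) was read by laser-scanning cytometry and normalized to 20 uM Triacsin C.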

[11] = target: Ubiquitin carboxyl-terminal hydrolase 1 (Homo sapiens) (UniProt O94782); test: Inhibitors of USP1/UAF1: Pilot qHTS (AID 504865; active = well fitted curve in the direction sought with a large enough effect; an effect the other way counts as inactive or inconclusive;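 also: rhodamine fluorescence freed from ubiquitin-rhodamine substrate followed over time; top concentration of the series differs between compounds; % is scaled to controls: 0 for no effect and ±100 for the full control effect; nearly all actives have a fitted effect of over 35% in size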)
In short: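 Kinetic fluorescence assay: 1nM USP1/UAF1, 15 min compound preincubation, then 150nM Ub-Rho; 480/540 nm.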

[12] = target: Cytochrome P450 3A4 (Homo sapiens) (UniProt P08684); test: qHTS Assay for Activators of Cytochrome P450 3A4 (AID 885; active = well fitted curve in the direction sought with a large enough effect; an effect the other way counts as inactive or inconclusive; also: nearly all actives have a fitted effect of over 65% in size)
In short: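 Using 20nM recombinant human CYP3A4 in potassium phosphate (200mM), substrate Luciferin-PPXE at 25uM, luminescent luciferin detection followed a 60-min RT NADPH reaction; data scaled to 57 uM ketoconazole.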

[13] = target: ATP-dependent 6-phosphofructokinase (Trypanosoma brucei brucei) (UniProt O15648); test: qHTS Assay to Find Inhibitors of T. brucei phosphofructokinase: hit validation (AID 492961; active = well fitted curve in the direction sought with a large enough effect; an effect the other way counts as inactive or inconclusive)
In short: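 Inhibition of parasite PFK is measured as reduced ADP formation, quantified via luciferase after ATP depletion. Assay used 0.1 mM ATP, 0.5 mM F6P, 1.25 nM enzyme, 45 min incubation.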

[14] = qHTS profiling for inhibitors of Plasmodium falciparum proliferation (AID 504749; active = well fitted curve in the direction sought with a large enough effect; an effect the other way counts as inactive or inconclusive;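 also: 0% = DMSO vehicle and full inhibition = artemisinin control; nearly all actives have a fitted effect of over 60% in size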); settings: P. falciparum in erythrocytes, SYBR Green DNA, 72 h, at 12.8 µM (top of the series)
In short: (§1)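 Each compound contacts P. falciparum-infected red blood cells for 72 h at 37 C; lysis buffer (Tris, EDTA, saponin, Triton X, SYBR Green I) is added and fluorescence measured next morning; values normalized to controls.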

CP203 = test: as above; settings: P. falciparum in erythrocytes, SYBR Green DNA, 72 h; series mostly up to 28.7 µM
In short: as §1

CP215 = test: as above; settings: P. falciparum in erythrocytes, SYBR Green DNA, 72 h; series mostly up to 28.7 µM
In short: as §1

CP262 = test: as above; settings: P. falciparum in erythrocytes, SYBR Green DNA, 72 h; series mostly up to 28.7 µM
In short: as §1

CP268 = test: as above; settings: P. falciparum in erythrocytes, SYBR Green DNA, 72 h; series mostly up to 28.7 µM
In short: as §1

CP297 = test: as above; settings: P. falciparum in erythrocytes, SYBR Green DNA, 72 h; series mostly up to 28.7 µM
In short: as §1

[15] = measured here: cell count channel max response
[16] = measured here: lipid channel max response

Ubiquitin carboxyl-terminal hydrolase 1 (Homo sapiens), sequence (O94782 whole entry, looked up): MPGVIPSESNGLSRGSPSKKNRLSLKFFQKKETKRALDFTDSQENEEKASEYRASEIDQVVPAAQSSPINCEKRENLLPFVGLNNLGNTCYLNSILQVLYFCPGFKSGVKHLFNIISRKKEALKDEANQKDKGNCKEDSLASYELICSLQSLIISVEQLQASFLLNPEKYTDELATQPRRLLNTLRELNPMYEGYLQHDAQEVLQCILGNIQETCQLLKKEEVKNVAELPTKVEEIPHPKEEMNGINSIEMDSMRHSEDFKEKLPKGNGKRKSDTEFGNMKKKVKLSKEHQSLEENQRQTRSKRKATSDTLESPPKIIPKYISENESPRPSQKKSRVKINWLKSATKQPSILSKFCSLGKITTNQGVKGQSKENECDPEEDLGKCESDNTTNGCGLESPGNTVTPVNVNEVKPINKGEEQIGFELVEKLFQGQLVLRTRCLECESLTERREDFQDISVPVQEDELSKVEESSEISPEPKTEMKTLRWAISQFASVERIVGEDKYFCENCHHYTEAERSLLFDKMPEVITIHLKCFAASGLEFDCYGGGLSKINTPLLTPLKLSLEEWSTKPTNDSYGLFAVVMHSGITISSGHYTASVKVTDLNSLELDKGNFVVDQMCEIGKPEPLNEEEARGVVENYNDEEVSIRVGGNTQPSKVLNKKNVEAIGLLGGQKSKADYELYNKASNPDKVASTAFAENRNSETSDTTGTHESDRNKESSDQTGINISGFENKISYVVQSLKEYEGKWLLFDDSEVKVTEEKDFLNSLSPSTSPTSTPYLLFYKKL
Cytochrome P450 3A4 (Homo sapiens), sequence (P08684 whole entry, looked up): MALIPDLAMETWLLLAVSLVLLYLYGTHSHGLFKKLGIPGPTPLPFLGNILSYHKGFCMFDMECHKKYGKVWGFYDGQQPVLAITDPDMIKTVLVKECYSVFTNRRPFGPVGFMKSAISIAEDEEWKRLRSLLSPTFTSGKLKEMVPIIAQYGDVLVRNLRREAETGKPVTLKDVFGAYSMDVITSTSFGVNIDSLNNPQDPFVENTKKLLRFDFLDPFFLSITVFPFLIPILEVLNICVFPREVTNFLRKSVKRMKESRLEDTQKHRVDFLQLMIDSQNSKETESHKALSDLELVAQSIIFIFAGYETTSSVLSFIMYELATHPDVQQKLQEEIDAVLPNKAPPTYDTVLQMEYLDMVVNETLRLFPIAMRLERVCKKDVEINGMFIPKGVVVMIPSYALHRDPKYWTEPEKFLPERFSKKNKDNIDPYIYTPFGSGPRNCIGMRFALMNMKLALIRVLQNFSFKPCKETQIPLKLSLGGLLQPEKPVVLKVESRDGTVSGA
ATP-dependent 6-phosphofructokinase (Trypanosoma brucei brucei), sequence (O15648 whole entry, looked up): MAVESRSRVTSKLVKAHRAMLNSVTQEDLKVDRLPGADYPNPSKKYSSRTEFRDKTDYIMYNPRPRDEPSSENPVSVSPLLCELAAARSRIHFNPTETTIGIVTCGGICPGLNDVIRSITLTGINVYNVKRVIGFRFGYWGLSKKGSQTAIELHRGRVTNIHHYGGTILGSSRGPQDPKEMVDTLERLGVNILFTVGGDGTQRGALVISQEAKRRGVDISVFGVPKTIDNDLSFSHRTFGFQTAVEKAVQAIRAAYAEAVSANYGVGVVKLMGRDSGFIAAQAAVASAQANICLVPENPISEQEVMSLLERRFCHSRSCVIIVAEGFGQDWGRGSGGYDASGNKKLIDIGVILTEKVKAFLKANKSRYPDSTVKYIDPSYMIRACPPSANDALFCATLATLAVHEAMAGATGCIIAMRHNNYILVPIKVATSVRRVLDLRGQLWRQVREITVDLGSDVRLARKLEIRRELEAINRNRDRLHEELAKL
3',5'-cyclic-AMP phosphodiesterase 4B (Homo sapiens), sequence (Q07343 whole entry, looked up): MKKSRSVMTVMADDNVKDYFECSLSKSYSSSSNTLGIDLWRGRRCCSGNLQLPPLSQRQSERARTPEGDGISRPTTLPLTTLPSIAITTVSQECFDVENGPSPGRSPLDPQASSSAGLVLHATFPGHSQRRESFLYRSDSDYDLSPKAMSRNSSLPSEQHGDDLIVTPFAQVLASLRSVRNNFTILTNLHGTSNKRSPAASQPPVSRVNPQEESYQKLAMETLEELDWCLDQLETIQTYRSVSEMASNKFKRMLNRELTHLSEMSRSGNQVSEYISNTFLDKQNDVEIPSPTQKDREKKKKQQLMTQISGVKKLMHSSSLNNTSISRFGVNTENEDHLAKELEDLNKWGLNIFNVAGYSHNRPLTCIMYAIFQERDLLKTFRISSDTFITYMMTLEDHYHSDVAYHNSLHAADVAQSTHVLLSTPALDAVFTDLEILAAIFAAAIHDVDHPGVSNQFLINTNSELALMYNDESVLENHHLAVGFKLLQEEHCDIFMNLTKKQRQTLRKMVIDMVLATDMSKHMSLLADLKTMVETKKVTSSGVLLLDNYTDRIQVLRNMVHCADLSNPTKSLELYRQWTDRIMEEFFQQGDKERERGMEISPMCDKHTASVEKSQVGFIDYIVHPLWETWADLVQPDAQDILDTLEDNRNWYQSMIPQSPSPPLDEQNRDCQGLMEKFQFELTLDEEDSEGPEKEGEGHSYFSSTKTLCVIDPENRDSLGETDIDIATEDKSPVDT
Cytochrome P450 2D6 (Homo sapiens), sequence (P10635 whole entry, looked up): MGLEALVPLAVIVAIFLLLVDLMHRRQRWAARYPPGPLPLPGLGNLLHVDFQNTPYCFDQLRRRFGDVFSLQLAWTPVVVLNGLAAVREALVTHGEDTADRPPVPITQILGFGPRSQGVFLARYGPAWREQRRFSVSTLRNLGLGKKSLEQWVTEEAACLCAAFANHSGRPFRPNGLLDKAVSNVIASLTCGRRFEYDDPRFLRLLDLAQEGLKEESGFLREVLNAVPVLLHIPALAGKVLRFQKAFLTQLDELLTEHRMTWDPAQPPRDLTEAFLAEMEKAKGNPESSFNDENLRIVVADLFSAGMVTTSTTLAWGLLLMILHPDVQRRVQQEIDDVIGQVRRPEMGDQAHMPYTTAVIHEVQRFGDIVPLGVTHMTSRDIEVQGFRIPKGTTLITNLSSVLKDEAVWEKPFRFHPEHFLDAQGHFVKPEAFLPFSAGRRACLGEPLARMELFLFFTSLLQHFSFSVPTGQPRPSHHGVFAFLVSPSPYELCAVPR
Glucocorticoid receptor (Homo sapiens), sequence (P04150 whole entry, looked up, the tested form may be a part): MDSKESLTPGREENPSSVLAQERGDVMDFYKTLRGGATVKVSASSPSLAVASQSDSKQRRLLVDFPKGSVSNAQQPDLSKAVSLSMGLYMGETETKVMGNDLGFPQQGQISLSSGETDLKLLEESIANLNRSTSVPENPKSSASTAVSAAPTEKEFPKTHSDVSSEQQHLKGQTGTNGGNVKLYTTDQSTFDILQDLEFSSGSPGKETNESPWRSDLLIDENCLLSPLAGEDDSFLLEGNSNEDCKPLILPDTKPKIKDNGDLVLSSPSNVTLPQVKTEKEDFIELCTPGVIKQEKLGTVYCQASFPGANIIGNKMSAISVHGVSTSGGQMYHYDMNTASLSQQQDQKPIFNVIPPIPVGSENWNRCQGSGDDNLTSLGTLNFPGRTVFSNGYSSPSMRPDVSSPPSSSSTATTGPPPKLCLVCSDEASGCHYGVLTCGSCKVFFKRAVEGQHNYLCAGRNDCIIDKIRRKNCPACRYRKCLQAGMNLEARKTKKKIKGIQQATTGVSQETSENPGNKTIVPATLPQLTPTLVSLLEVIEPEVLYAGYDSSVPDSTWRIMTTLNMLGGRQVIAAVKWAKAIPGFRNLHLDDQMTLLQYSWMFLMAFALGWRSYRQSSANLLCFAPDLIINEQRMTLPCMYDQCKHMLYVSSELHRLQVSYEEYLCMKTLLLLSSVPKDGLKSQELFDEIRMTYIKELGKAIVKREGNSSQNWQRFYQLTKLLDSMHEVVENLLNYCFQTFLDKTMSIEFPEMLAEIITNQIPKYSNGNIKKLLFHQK
Cytochrome P450 1A2 (Homo sapiens), sequence (P05177 whole entry, looked up): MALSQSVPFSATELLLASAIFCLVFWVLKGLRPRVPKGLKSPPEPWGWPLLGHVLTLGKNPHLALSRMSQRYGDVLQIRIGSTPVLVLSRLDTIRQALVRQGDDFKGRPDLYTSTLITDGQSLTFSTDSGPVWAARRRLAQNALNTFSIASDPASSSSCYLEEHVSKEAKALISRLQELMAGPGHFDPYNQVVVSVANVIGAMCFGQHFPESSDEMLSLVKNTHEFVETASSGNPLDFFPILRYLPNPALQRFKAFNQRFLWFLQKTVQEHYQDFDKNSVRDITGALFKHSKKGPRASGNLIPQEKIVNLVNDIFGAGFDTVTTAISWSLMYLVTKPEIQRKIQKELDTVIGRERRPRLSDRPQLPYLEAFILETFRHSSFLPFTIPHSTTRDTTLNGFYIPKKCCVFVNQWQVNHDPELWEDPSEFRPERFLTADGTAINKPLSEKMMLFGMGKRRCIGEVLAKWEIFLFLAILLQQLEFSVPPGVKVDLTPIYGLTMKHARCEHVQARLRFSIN

CN1CCc2cc3c(cc2[C@@H]1O)OCO3
3.98%: max response [10, 16]
active: Potency [9] 7.94 µM
inactive: outcome [1] | Potency [2] | activity change, negative = inhibition ([3]; at 17.2 µM (top of the series)) -5.65% | outcome [4] | Potency [5] > 20.6 µM | Potency [6] > 20.6 µM | outcome [7] | Potency [8] | activity change, negative = inhibition [10] 0.396% | Potency [11]
4.41%: max response [10, 15]

C/C=C1\C[N@@+]2(C)CC[C@@]34C(=C(C=O)[C@H]1C[C@H]32)Nc1ccccc14
-5.51%: max response [10, 16]
-3.08%: max response [10, 15]
inactive: outcome [1] | Potency [2] | activity change, negative = inhibition ([3]; at 17.2 µM (top of the series)) -3.46% | outcome [4] | Potency [5] > 20.6 µM | outcome [7] | Potency [8] | Potency [12] | activity change, negative = inhibition [10] -2.98% | Potency [11]

CC(C)(C)NC[C@H](O)c1cc(Cl)c(N)c(Cl)c1
inactive: outcome [1] | Potency [2] | activity change, negative = inhibition ([3]; at 17.2 µM (top of the series)) -7.65% | outcome [4] | outcome [7] | Potency [8] | activity change, negative = inhibition [10] -0.0671% | Potency [11]
1.84%: max response [10, 15]
2.72%: max response [10, 16]

CN1CCc2cc3c(cc2[C@@H]1[C@@H]1OC(=O)c2c1ccc1c2OCO1)OCO3
-3.68%: max response [10, 15]
active: Potency [2] 15.8 µM
inactive: outcome [1] | activity change, negative = inhibition ([3]; at 17.2 µM (top of the series)) 4.41% | activity change, negative = inhibition ([3]; at 38 µM (top of the series)) -4.78% | outcome [4] | Potency [5] > 46 µM and > 20.6 µM | Potency [6] > 46 µM and > 20.6 µM | outcome [7] | Potency [8] | Potency [12] | Potency [9] | activity change, negative = inhibition [10] -1.13% | Potency [11]
-5.44%: max response [10, 16]

NCC[C@H](O)C(=O)N[C@H]1C[C@@H](N)[C@@H](O[C@H]2O[C@@H](CN)[C@@H](O)[C@@H](O)[C@@H]2N)[C@@H](O[C@H]2O[C@@H](CO)[C@@H](O)[C@@H]2O)[C@@H]1O
-10.6%: max response [10, 15]
inactive: outcome [1] | Potency [2] | activity change, negative = inhibition ([3]; at 17.2 µM (top of the series)) -14.8% | outcome [4] | outcome [7] | Potency [8] | activity change, negative = inhibition [10] -3.44% | Potency [13] | Potency [11] | activity, negative = inhibition ([14]; parasite line A) 12.6% | activity, negative = inhibition ([14]; parasite line B) 8.36% | Potency (CP203) | Potency (CP215) | Potency (CP262) | Potency (CP268) | Potency (CP297)
-13.9%: max response [10, 16]

C[C@H]1CN(C2CCC(C#N)(c3ccc(F)cc3)CC2)CC[C@@]1(C(=O)O)c1ccccc1 (stereo not given in full)
-20.8%: max response [10, 16]
inactive: outcome [1] | Potency [2] | outcome [4] | Potency [5] > 20.6 µM | Potency [6] > 20.6 µM | outcome [7] | Potency [8] | activity change, negative = inhibition [10] -3.1% | Potency [13] | activity, negative = inhibition ([14]; parasite line A) 1.54% | activity, negative = inhibition ([14]; parasite line B) 12.6% | Potency (CP203) | Potency (CP215) | Potency (CP262) | Potency (CP268) | Potency (CP297)
-19.6%: max response [10, 15]

CCN1C[C@@]2(COC)CC[C@H](O)[C@@]34[C@@H]2C[C@@H]([C@@H]13)[C@]1(O)C[C@@H](OC)C2C[C@H]4[C@H]1[C@H]2OC(C)=O
inactive: outcome [1] | Potency [2] | activity change, negative = inhibition ([3]; at 17.2 µM (top of the series)) -14.2% | outcome [4] | Potency [5] > 20.6 µM | outcome [7] | Potency [8] | activity change, negative = inhibition [10] 2.15% | Potency [11]
-5.05%: max response [10, 16]
-6.46%: max response [10, 15]

CNC[C@H](O)c1ccc(O)c(OC)c1
inactive: outcome [1] | Potency [2] | activity change, negative = inhibition ([3]; at 17.2 µM (top of the series)) 3.38% | outcome [4] | Potency [5] > 20.6 µM | Potency [6] > 20.6 µM | outcome [7] | Potency [8] | activity change, negative = inhibition [10] -0.567% | Potency [11]
7.01%: max response [10, 15]
8.44%: max response [10, 16]

C=C1[C@@H]2C[C@@]3([C@H]1O)[C@H]1C[C@@H]4[C@@]5(C)CC[C@H](O)[C@]4([C@H]1N(CC)C5)[C@H]3C[C@H]2O
-11.5%: max response [10, 15]
-13.2%: max response [10, 16]
inactive: outcome [1] | Potency [2] | activity change, negative = inhibition ([3]; at 17.2 µM (top of the series)) -13% | outcome [4] | Potency [5] > 20.6 µM | Potency [6] > 20.6 µM | outcome [7] | Potency [8] | activity change, negative = inhibition [10] -1.27% | Potency [11]

COc1cc2c(c(OC)c1OC)-c1ccc(O)c(=O)cc1[C@H](N)CC2
-6.02%: max response [10, 15]
inactive: outcome [1] | Potency [2] | activity change, negative = inhibition ([3]; at 17.2 µM (top of the series)) 14.9% | outcome [4] | Potency [5] > 20.6 µM | Potency [6] > 20.6 µM | outcome [7] | Potency [8] | Potency [12] | activity change, negative = inhibition [10] 1.48% | Potency [11]
-4.27%: max response [10, 16]

CC[C@H]1CN2CC[C@@H]1C[C@H]2[C@@H](O)c1ccnc2ccc(OC)cc12
inactive: outcome [1] | Potency [2] | activity change, negative = inhibition ([3]; at 17.2 µM (top of the series)) -20.4% | outcome [4] | Potency [5] > 20.6 µM | Potency [6] > 20.6 µM | outcome [7] | activity change, negative = inhibition [10] -3.88%
-5.46%: max response [10, 16]
active: Potency [9] 3.16 µM
-1.96%: max response [10, 15]

CC(C)c1c(CN(C)[C@@H](C)Cc2ccccc2)n(C)n(-c2ccccc2)c1=O
inactive: outcome [1] | Potency [2] | activity change, negative = inhibition ([3]; at 17.2 µM (top of the series)) -17.7% | outcome [4] | Potency [5] > 20.6 µM | Potency [6] > 20.6 µM | outcome [7] | Potency [8] | Potency [12] | activity change, negative = inhibition [10] -3.14% | Potency [13] | activity, negative = inhibition ([14]; parasite line A) 6.98% | Potency (CP203) | Potency (CP215) | Potency (CP262) | Potency (CP268) | Potency (CP297)
-13.6%: max response [10, 15]
-14.7%: max response [10, 16]

COC1=CC(=O)O[C@@H](/C=C\c2ccccc2)C1
active: Potency [2] 3.16 µM
-5.23%: max response [10, 15]
-0.269%: max response [10, 16]
inactive: outcome [1] | activity change, negative = inhibition ([3]; at 17.2 µM (top of the series)) -0.425% | outcome [4] | Potency [5] > 20.6 µM | outcome [7] | Potency [8] | activity change, negative = inhibition [10] 1.1% | Potency [11]
